According to PubChem BioAssay (NCI):
The panel holds about 83,000 compounds, 20% with a hit somewhere; the sample as a whole holds those more often.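 96-well plates, one dose, 48 hours. Percent growth reported; active if below 10.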 A number with no mark means an inactive call. Active and inactive are the calls of the source.

system: RPMI-8226 leukemia; assay: NCI-60 one-dose screen, 48 h (100 = growth as untreated, 0 = no growth, -100 = all killed); details: 10 µM

Compound	growth
CSc1nc(S(C)(=O)=O)nc2[nH]c(=O)[nH]c12	123%
O=C(N/N=C/c1cc([N+](=O)[O-])ccc1O)c1cccc2ccccc12	21.5%
O=c1c(Br)ccc(Br)cc1Br	-51.2% (active)
CC(=O)COc1ccc(Cl)cc1Cl	86.7%
O=C(O)Cc1ccc(O)c(O)c1	92.4%
O=C1OC(C(Cl)(Cl)Cl)OC1C(Cl)(Cl)Cl (stereo not drawn)	104%
O=C1/C(=C/c2cccc(F)c2)Cc2ccccc21	93.3%
Cc1ccc(C2NC(=S)N3C(c4ccc(C)cc4)NC(=S)N23)cc1 (stereo not drawn)	6.55% (active)
Cc1c(C(N)=O)sc2c1c(=O)n(Cc1ccccc1)c1nnc(-c3ccc(Br)cc3)n21	12.1%
Nc1nc(N)c(N)c(Nc2ccc(CCO)cc2)n1	95.3%
CN(C)c1ccc(/C=N/NC(=O)c2cccc3ccccc23)c(Cl)c1	7.96% (active)
CCOC(=O)c1cocc1C(=O)O	114%
CC(C)(C)c1nn(-c2ccccc2)c2c1CC1(CN2Cc2ccc(Cl)cc2)C(=O)c2ccccc2C1=O	59.5%
O=C(c1ccccc1)N(C(=O)c1ccccc1)N1CCCC1	103%
COC1=CC(=O)OC(c2ccc(OC)cc2)C1 (stereo not drawn)	111%
COC(=O)CC[C@@H](C)[C@H]1CC[C@H]2[C@@H]3CC[C@@H]4C[C@H](O)CC[C@]4(C)[C@H]3C[C@H](O)[C@]12C	68.4%
CCOc1ccccc1/C=N\N=C(\N)N/N=C/c1ccccc1OCC	27.1%
Cc1cc(Br)nnc1Br	122%
COc1ccc2c(c1)C(CC(=O)NN)CCC2 (stereo not drawn)	113%
COc1ccccc1N1CCCSC1=Nc1ccccc1	43.6%
CCCCCCCCCCCC[n+]1c(C)cc(N)c2ccccc21	-28.4% (active)
Cc1ccc(C(SCC(N)C(=O)O)(c2ccc(C)cc2)c2ccc(C)cc2)cc1 (stereo not drawn)	-36.6% (active)
CC1OC2CC(=O)OC2C2=C1C(=O)c1c(O)c3c(c(O)c1C2=O)C1CC(O)C3(O)C(C)O1 (stereo not drawn)	-6.28% (active)
O=C1c2ccccc2C(=O)N1CCCCNc1ccccc1	30.5%
Fc1ccc(C(c2ccc(F)cc2)C(Cl)Cl)cc1	97.3%
CCCCN1C(=O)CC(SC2CC(=O)N(CCCC)C2=O)C1=O (stereo not drawn)	100%
O=[N+]([O-])c1ccc(NCSc2ccc(Cl)cc2)cc1	91.8%
CN(C)c1nc(N)c2nccnc2n1	110%
C=C1CCC2(C#N)[C@H]3[C@H](CC[C@@H]2C)[C@@H](C)C[C@@H](CC(C)(C)NC(=O)CN2CCC2=O)[C@H]13 (stereo partly drawn)	-11.3% (active)
COc1cc(C2CC(c3cc(Cl)c(C)cc3O)=NN2c2ccc(S(N)(=O)=O)cc2)cc(OC)c1OC (stereo not drawn)	11.9%

system: OVCAR-8 ovarian; assay: as above; details: 10 µM

Compound	growth
CSc1nc(S(C)(=O)=O)nc2[nH]c(=O)[nH]c12	108%
CC1(C)N=C(N)N=C(N)N1c1cccc(C#N)c1	33.8%
Nc1cc(-c2ccc(Cl)cc2)nn1-c1nc2ccccc2nc1Cc1ccccc1	91.2%
O=C(N/N=C/c1cc([N+](=O)[O-])ccc1O)c1cccc2ccccc12	22.8%
CC(=O)COc1ccc(Cl)cc1Cl	107%
Cc1cn(-c2cc(F)cc(NC(=O)c3ccc(C)c(Nc4nccc(-c5cccnc5)n4)c3)c2)cn1	31.6%
O=C(O)Cc1ccc(O)c(O)c1	104%
O=C1OC(C(Cl)(Cl)Cl)OC1C(Cl)(Cl)Cl (stereo not drawn)	104%
O=C1/C(=C/c2cccc(F)c2)Cc2ccccc21	97.4%
CCN1C(=O)CC(SC2CC(=O)N(CC)C2=O)C1=O (stereo not drawn)	109%
Cc1ccc(C2NC(=S)N3C(c4ccc(C)cc4)NC(=S)N23)cc1 (stereo not drawn)	35.7%
COc1cc2nc(SCC(=O)Nc3cc(OC)c(OC)c(OC)c3)n(Cc3ccccc3)c(=O)c2cc1OC	-4.94% (active)
Cc1c(C(N)=O)sc2c1c(=O)n(Cc1ccccc1)c1nnc(-c3ccc(Br)cc3)n21	0.274% (active)
Nc1nc(N)c(N)c(Nc2ccc(CCO)cc2)n1	105%
COc1ccc(-c2nn(-c3cccc(Cl)c3)cc2-c2c(C#N)c(N)n(N)c(=O)c2C#N)cc1	73.3%
CCOC(=O)c1cocc1C(=O)O	105%
CC(C)(C)c1nn(-c2ccccc2)c2c1CC1(CN2Cc2ccc(Cl)cc2)C(=O)c2ccccc2C1=O	105%

Compound	growth
NC(N)=N/N=C(\N=Nc1ccccc1)c1ccc(Cl)cc1	26.2%
COC1=CC(=O)OC(c2ccc(OC)cc2)C1 (stereo not drawn)	105%
Cc1nn(-c2ccccc2)c2nc(Cl)c(C=O)c(-c3ccccc3)c12	99.9%
COC(=O)CC[C@@H](C)[C@H]1CC[C@H]2[C@@H]3CC[C@@H]4C[C@H](O)CC[C@]4(C)[C@H]3C[C@H](O)[C@]12C	103%
CCOc1ccccc1/C=N\N=C(\N)N/N=C/c1ccccc1OCC	39.1%
Cc1cc(Br)nnc1Br	115%
COc1ccc2c(c1)C(CC(=O)NN)CCC2 (stereo not drawn)	99.1%
COc1ccccc1N1CCCSC1=Nc1ccccc1	104%
CCCCCCCCCCCC[n+]1c(C)cc(N)c2ccccc21	3.24% (active)
Cc1ccc(C(SCC(N)C(=O)O)(c2ccc(C)cc2)c2ccc(C)cc2)cc1 (stereo not drawn)	7.22% (active)
CC1OC2CC(=O)OC2C2=C1C(=O)c1c(O)c3c(c(O)c1C2=O)C1CC(O)C3(O)C(C)O1 (stereo not drawn)	5.64% (active)
Fc1ccc(C(c2ccc(F)cc2)C(Cl)Cl)cc1	101%
CCCCN1C(=O)CC(SC2CC(=O)N(CCCC)C2=O)C1=O (stereo not drawn)	108%
O=[N+]([O-])c1ccc(NCSc2ccc(Cl)cc2)cc1	97%
CN(C)c1nc(N)c2nccnc2n1	110%
C=C1CCC2(C#N)[C@H]3[C@H](CC[C@@H]2C)[C@@H](C)C[C@@H](CC(C)(C)NC(=O)CN2CCC2=O)[C@H]13 (stereo partly drawn)	54.8%
